# Reference: PubChem BioAssay AID1022 (Emory University Molecular Libraries Screening Center, 2008)
# About 3,300 (1.5%) of roughly 220,000 compounds were called active. The sample holds actives, similar compounds and a random draw of the others, so the mix is not that of the screen. Unmarked numbers belong to inactive results.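 Rule for the calls: active = compounds that cut the protein-peptide binding signal by more than 50% relative to plate controls in a single-dose test; inactive = the rest.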
# Target: Induced myeloid leukemia cell differentiation protein Mcl-1 (Homo sapiens) (UniProt Q07820)
# Assay: disruptors of Mcl-1 and Noxa BH3 peptide – biochemical, TR-FRET, 1536-well, primary screen (AID 1022);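 note: His-tagged Mcl-1 with rhodamine Noxa BH3 peptide and terbium anti-His antibody; 0% = Mcl-1 plus Noxa peptide wells and 100% = peptide-only wells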
# Conditions: TR-FRET Mcl-1/Noxa peptide binding, 2 h; at 21.7 µM; hits give high values
# Induced myeloid leukemia cell differentiation protein Mcl-1 (Homo sapiens), sequence (Q07820 whole entry, looked up): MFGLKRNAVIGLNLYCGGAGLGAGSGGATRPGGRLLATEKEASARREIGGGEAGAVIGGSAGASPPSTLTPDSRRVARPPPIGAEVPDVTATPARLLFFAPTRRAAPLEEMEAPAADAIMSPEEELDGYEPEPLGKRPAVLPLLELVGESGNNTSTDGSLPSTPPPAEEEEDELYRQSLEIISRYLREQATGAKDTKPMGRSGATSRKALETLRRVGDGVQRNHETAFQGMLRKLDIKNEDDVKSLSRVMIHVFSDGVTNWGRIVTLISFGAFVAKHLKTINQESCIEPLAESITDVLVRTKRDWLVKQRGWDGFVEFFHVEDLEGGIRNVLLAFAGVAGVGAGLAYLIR
row,Structure (SMILES),inhibition
1,O=c1[nH]c(=S)[nH]c2[nH]c(=S)[nH]c12,95.1% (active)
2,CN(C)NC(=O)c1csnc1-c1c(Cl)cccc1Cl,8.82%
3,Cc1ccc(C2Nc3ccccc3C(=O)N2CCN2CCNC2=O)cc1 (stereo not given),-12.9%
4,C#CCO[C@@H]1C[C@H](n2cnc3c(=O)[nH]c(NC(=O)C(C)C)nc32)O[C@@H]1CO,-275%
5,CN(C)c1ccc(/C=N/N(Cc2ccccc2)c2ccccc2)cc1,95.7% (active)
6,Cc1ccc(C)c(SCc2nc3sc(C(=O)O)c(C)c3c(=O)[nH]2)c1,7.18%
7,Nc1nnnn1/N=C/c1cc([N+](=O)[O-])ccc1O,-18%
8,Clc1cccc(-c2nc3nc4ccccc4nc3n2Cc2ccco2)c1,4.89%
9,Cc1ccccc1N1CCN(Cc2nc(Cc3ccccc3F)no2)CC1,9.66%
10,O=c1[nH]c2ccccc2n2c(-c3ccccc3)nnc12,101% (active)
11,N#CCC(=O)N/N=C/c1cn(Cc2ccc3ccccc3c2)c2ccccc12,27.9%
12,c1ccc(CSc2nnc(-c3ccco3)c(-c3ccco3)n2)cc1,108% (active)
13,CSc1ccc(NC(=O)/C=C/C(=O)O)cc1,14.6%
14,CC(C)Cc1ccc(C(C)C(=N)N)cc1 (stereo not given),4.15%
15,NNC(=O)c1oc2nc(-c3ccccc3)cc(-c3ccco3)c2c1N,72.9% (active)
16,N#Cc1c(C(F)(F)F)cc(-c2cccs2)nc1N1CCCCC1,-6.66%
17,CC(=O)Nc1cccc([N+](=O)[O-])c1,-1.66%
18,O=C(Nc1cccc2c1N(C(=O)c1ccco1)CCC2)c1ccco1,18.1%
19,O=C(NCc1ccccn1)c1ccc2nc(-c3ccco3)c(-c3ccco3)nc2c1,91.8% (active)
20,C/C(Cc1ccccc1)=N\NC(=O)CNC(=O)c1ccccc1Cl,-7.79%
21,C=CCN1CC(C)/C(=N\O)CC1C (stereo not given),9.5%
22,N#Cc1c(N2CCCCC2)nc(N)c2c(N)nc(SCC(=O)O)cc12,57.7% (active)
23,CCn1cc(C(=O)N2CCN(Cc3ccc4c(c3)OCO4)CC2)c2cc(OC)c(OC)cc2c1=O,4.25%
24,CC(C)(C)c1cc(NC(=O)NN2CCOCC2)nn1-c1c(Cl)cc(Cl)cc1Cl,2.67%
25,COc1ccc(CCNC(=O)C(Sc2ccccn2)c2ccccc2)cc1OC (stereo not given),-11.6%

row,Structure (SMILES),inhibition
1,COc1ccc(OC)c(Nc2nc3ccccc3n3cnnc23)c1,16.9%
2,Oc1ccc(N=Nc2nccs2)c(O)c1,-33.2%
3,CN1CCN(C2=NCCO2)CC1,3.88%
4,CC(=O)Nc1ccc(CC#N)cc1,-4.22%
5,COc1ccc(COCCN2CCN(S(=O)(=O)c3ccccc3)CCC2=O)cc1,4.91%
6,O=[N+]([O-])c1c(NCCO)cc(Sc2nc3ccccc3s2)c2nonc12,79.7% (active)
7,O=c1c(/C=N/O)coc2ccc(Cl)cc12,4.15%
8,CC(NC(=S)NNS(=O)(=O)c1ccc(C(C)(C)C)cc1)c1ccccc1 (stereo not given),-17.7%
9,O=C(NCC1CCCO1)/C(=C\c1ccco1)NC(=O)c1ccccc1 (stereo not given),4.51%
10,COc1cc(OC)cc(C(=O)OCC(=O)Nc2ccc(F)cc2F)c1,2.79%
11,Cc1ccnc(-n2sc3ccccc3c2=O)n1,69% (active)
12,COC(=O)c1nc(NC(=O)c2ccc(F)cc2)n[nH]1,-6.78%
13,CN(C)CCCNC(=O)c1ccc2[nH]c3ccccc3c2c1,3.04%
14,O=C(Nc1ccc(N2CCOCC2)nc1)c1c(F)cccc1F,25.6%
15,O=S(=O)([N-]c1nc2ccccc2nc1-[n+]1ccc(Cc2ccccc2)cc1)c1ccc(Br)s1,15.5%
16,CCN(CC)CCN(C(=O)c1cccc([N+](=O)[O-])c1)c1nc2ccc(OC)cc2s1,19.8%
17,Cc1nnc(SCC(=O)N/N=C/c2cn(-c3ccccc3)nc2-c2ccc(F)cc2)n1-c1ccccc1,-13.4%
18,Cc1ccc(NC(=S)NC(=O)/C=C/c2ccc(Cl)cc2)cc1,3.6%
19,Cc1cccc(N(CC(=O)N=Nc2c(O)[nH]c3ccccc23)S(C)(=O)=O)c1C,9.08%
20,O=C(NCc1cccnc1)Nc1cccc(NC(=O)NCc2cccnc2)c1F,-1.36%
21,COC(=O)c1scc(C)c1NC(=O)CSc1ccc(Cl)cc1,2.67%
22,CC1CCN(Cc2nc(-c3ccc(Cl)cc3)no2)CC1,11%
23,Cc1ccc(Cn2c(SCC(=O)N/N=C/c3ccccc3OCC(=O)O)nc3ccccc32)cc1,27.3%
24,O=C(NCc1ccco1)c1nc(-c2ccccc2)n(-c2ccccc2)n1,-7.46%
25,Oc1c(Cl)cc(Cl)c(Cl)c1Cc1c(O)c(Cl)cc(Cl)c1Cl,104% (active)
